Compound activity: PubChem, National Center for Advancing Translational Sciences (NCATS)
ALDH1A1 inh – ALDH1A1 (human) enzyme inhibition | Purified ALDH1A1, NADH fluorescence, propionaldehyde substrate | Potency, µM (top dose mostly 75.3 µM), without a hit: at the highest dose activity, negative = inhibition, usual class: inhibitors | 220,000 tested, 7.3% active | AID 1030;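 also: potency is read from the fitted curve at half-maximal effect; plate controls were no enzyme wells and a reference inhibitor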
Target sequence (P00352 whole entry, looked up): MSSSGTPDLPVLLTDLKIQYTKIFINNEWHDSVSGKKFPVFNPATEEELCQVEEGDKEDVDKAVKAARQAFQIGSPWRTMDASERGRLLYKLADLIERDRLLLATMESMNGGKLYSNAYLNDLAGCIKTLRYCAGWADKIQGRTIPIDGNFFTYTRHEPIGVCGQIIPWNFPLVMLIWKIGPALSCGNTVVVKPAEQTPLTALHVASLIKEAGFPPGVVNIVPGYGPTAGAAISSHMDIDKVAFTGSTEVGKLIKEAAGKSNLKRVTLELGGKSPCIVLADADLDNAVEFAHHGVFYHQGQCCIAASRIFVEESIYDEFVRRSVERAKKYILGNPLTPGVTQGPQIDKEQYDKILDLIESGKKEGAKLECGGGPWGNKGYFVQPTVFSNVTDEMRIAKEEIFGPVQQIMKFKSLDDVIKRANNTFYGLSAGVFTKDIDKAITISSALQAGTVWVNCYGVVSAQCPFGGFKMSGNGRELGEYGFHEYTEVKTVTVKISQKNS
Lamin A splicing – changes lamin A minigene splicing in HeLa cells | 200,000 tested, 0.01% active | HeLa LMNA splicing GFP/RFP minigene ratio, 48 h | AID 1487 | Potency, µM (highest dose often 46.1 µM), for the others: at the top dose ratio change, negative = inhibition, most hits filed as inhibitors; active = well fitted inhibition curve with a large enough effect in the signal ratio, with a control signal flat, not every such curve was filed as active; inconclusive = small, poorly fitted or top-dose-only effect, or effect the other way, or a change in a side signal; the % refers to the signal ratio; also: potency is read from the fitted curve at half-maximal effect
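S3 HeLa stable clones carrying a lamin A-EGFP splicing minigene plus DsRed2 were seeded at 600 cells/well in Opti-MEM with 2% FBS, pin-dosed and incubated 48 h at 37°C. Acumen cytometry (488 nm) gave the GFP/RFP total-intensity ratio.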
PNC inhibitor – inhibitors of perinucleolar compartment assembly. PC3M PTB-GFP, PNC prevalence imaging, 16 h; active compounds read low. activity change (PNC), negative = inhibition, % at 10 µM. 140,000 tested, 3.1% active;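 active = readout at or below -70, meaning at least 70% loss of cells showing the perinucleolar compartment, a nuclear body marking cancer cells; inconclusive = readout between -30 and a set limit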;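 also: plate controls were DMSO wells for no effect and camptothecin positive control wells for full effect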
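Read-out is percentage of cells bearing a perinucleolar compartment, from automated 20x imaging of fixed, Hoechst-stained PC3M PTB-GFP cells. Cells were seeded 4 h, then exposed 16 h to compound (23 nl of library stock) in duplicate plates.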
KinaseGlo FLuc – Kinase-Glo luciferase inhibition (counter-screen); 200,000 tested, 0.28% active; AID 1379; Kinase-Glo luciferase, ATP luminescence, 8 min; Potency, µM (titrated, usually from 38.3 µM), without a hit: at the highest dose activity change, negative = inhibition, hits mostly inhibitors; active = well fitted inhibition curve with a large enough effect; inconclusive = small, poorly fitted or top-dose-only effect; also: potency is read from the fitted curve at half-maximal effect; nearly all actives have a fitted effect of over 60% in size
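Inhibition of Kinase-Glo luciferase light generation was assessed at 10 uM ATP in pH 7.2 imidazole buffer, with luminescence measured after eight minutes at ambient temperature.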
HPGD block – blocks human HPGD enzyme activity. P15428. purified HPGD, NADH fluorescence kinetic, PGE2 substrate. Potency, µM, without a hit: at the highest dose activity change, negative = inhibition, usual class: inhibitors. 150,000 tested, 4.3% active. AID 894; also: potency is read from the fitted curve at half-maximal effect
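NADH formation kinetics: reaction with 30 uM PGE2 and 1 mM NAD+ (final), 20 nM enzyme, Tris-HCl pH 8 with Tween 20, after 15 min compound preincubation at room temperature. Fluorescence change, last versus first of five reads.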
The depositor's hits bear a star; ? = inconclusive; nt = no result shown; [ ] = dose if it differs, or a comment. Only some compounds are listed: those with a hit (about 10% of all), similar ones and a draw of the others. Unless noted, calls follow the shape of the dose curve; as a rule, active = well fitted inhibition curve with a large enough effect (not every such curve was filed as active); inconclusive = small, poorly fitted or top-dose-only effect, or another doubt; inactive = no such curve, though single readings can be large or run the other way. Unless noted, % is scaled to controls: 0 for no effect and ±100 for the full control effect.

SMILES	ALDH1A1 inh	Lamin A splicing	PNC inhibitor	KinaseGlo FLuc	HPGD block
CC(=O)c1cccc(NC(=O)c2nc(-c3ccc(C)cc3)n3c2CCCCC3)c1	nt	6.1%[46 µM]	nt	nt	nt
COc1cccc2cc(-c3nnc(Nc4ccccc4C)s3)c(=O)oc12	nt	20.0%[46 µM]	nt	nt	nt
CC1=NN(c2ccccc2)C(=O)/C1=C/c1cn(C)c2ccccc12	0.5%	nt	nt	nt	nt
COc1ccc(Nc2ncnc3ccccc23)c(OC)c1	10µM*	-12.6%	8.2	-7.4%	?
CCc1nnc(NC(=O)CSc2nnc(-c3ccc(NS(=O)(=O)c4ccccc4)cc3)o2)s1	-10.8%	2.9%	-26.3	5.4%	14.1µM*
C[C@@H]1/C=C\CC(=O)OC[C@H](C)C(=O)N[C@@H](C)C(=O)OC1	7.6%[13.5 µM]	nt	nt	nt	nt
Cc1ccc(NC(=S)Nn2cnnc2)cc1	3.55µM*	-15.9%[9.22 µM]	nt	-2.0%	nt
CCOC(=O)CC(C(=O)OCC)P(=O)(c1ccccc1)c1ccccc1 (stereo not drawn)	10µM*	4.2%	-22.9	-2.7%	-3.5%
Cc1ccc2nc(SCC(=O)Nc3cc(C(F)(F)F)ccc3N3CCOCC3)[nH]c2c1	5.0%	-5.9%	-103.6*	-3.1%	-2.3%
Cc1ccc(Sc2ccc(NC(=O)CCl)cc2)c(C)c1	-5.7%	-8.4%	-26.7	-6.2%	11.2µM*
CC1(C(=O)NC2CCCC2)CCC(=O)N1Cc1ccccc1Cl (stereo not drawn)	0.7%	6.2%	-87.6*	-2.1%	-6.0%
COc1ccc(S(=O)(=O)NCCc2csc(-c3ccc(F)cc3)n2)cc1	nt	-7.5%[46 µM]	nt	nt	nt
CCOCCn1c(SCc2ccc(C)cc2)nc2c1c(=O)[nH]c(=O)n2C	-3.1%	1.3%	-4.3	-2.5%	-9.7%
COc1cc2c(=O)n(Cc3ccccc3)c(=O)n(CC(=O)NCC3CCCO3)c2cc1OC (stereo not drawn)	?	-0.7%	?	0.7%	?
CC(C)(C)c1ccc(S(=O)(=O)NCc2ccc(C(=O)N3CCOCC3)cc2)cc1	11.2µM*	4.6%	18.1	-3.7%	-11.5%
O=C(COC(=O)c1n[nH]c2ccccc12)NC(=O)NC1CCCCC1	-8.3%	-3.3%	-126.9*	2.2%	-11.7%
Cc1cccc(N2C(=O)CC(N3CCN(Cc4ccc5c(c4)OCO5)CC3)C2=O)c1 (stereo not drawn)	22.4µM*	0.1%	?	-0.3%	-1.1%
N#CCOc1nc(N2CCCCC2)nc(N2CCCCC2)n1	-8.1%	nt	nt	-2.4%	nt
CN(C)c1ccc(-c2nc(-c3cc4cc(Cl)ccc4oc3=O)cs2)cc1	nt	0.8%[46 µM]	nt	nt	nt
CN(C)C(=O)c1cn(-c2ccccc2)nc1-c1cccc([N+](=O)[O-])c1	8.91µM*	nt	nt	2.2%	nt
CCC(C)C(=O)OC1C2CC3=C4CC(=O)OC(c5ccoc5)[C@]4(C)CCC3[C@@](C)(C2=O)C(CC(=O)OC)C1(C)C (stereo partly drawn)	-12.1%	nt	nt	-2.7%	-9.5%
OC1CCC2Cc3ccccc3N=C12 (stereo not drawn)	-8.5%	nt	nt	2.6%	-5.3%
COCCNc1ccnc(-c2ccccc2C(F)(F)F)n1	12.3%	5.7%	nt	nt	nt
Cn1c(SCC(=O)Nc2cc(C(C)(C)C)nn2-c2ccccc2)nc2ccccc21	4.5%	?	-13.6	-1.6%	-1.3%
CCCCC(=O)Nc1nc(C)c(-c2csc(Nc3cc(Cl)ccc3OC)n2)s1	10µM*	9.7%	11.3	-4.3%	?
SMILES	ALDH1A1 inh	Lamin A splicing	PNC inhibitor	KinaseGlo FLuc	HPGD block
O=C(NC(=S)NC1CCSC1=O)c1ccccc1 (stereo not drawn)	1.6%	-6.4%	12.1	-2.5%	-6.8%
CN1Cc2cc(C(=O)c3cc(Cl)cc(CSc4ncccn4)c3O)cnc2NC1=O	28.2µM*	?	?	-2.2%	14.1µM*
COCCNc1cc(-c2ccccc2C(F)(F)F)ncn1	-4.5%	7.1%	nt	-2.5%	-12.0%
COc1ccccc1OCC(=O)Nc1nnc(-c2ccco2)s1	7.08µM*	-4.5%	36.9	-1.3%	-22.2%
COc1ccc(NC(=O)C(Cl)=C(Cl)Cl)cn1	?	?	nt	-4.1%	nt
Cc1cccc2nc(CSc3nnnn3-c3ccccc3)cn12	10µM*	3.3%	7.1	4.5%	1.8%
NNC(=O)C12CC3CC(C1)CC(n1ncnn1)(C3)C2	3.55µM*	-8.2%	7.8	-3.4%	-2.4%
